Hit rate of the full screen: of about 580,000 compounds, about 6,100 (1.1%) were called active. Roughly 15% stayed inconclusive and do not appear here. Calls follow the shape of the dose curve; as a rule, active = well fitted inhibition curve with a large enough effect; inconclusive = small, poorly fitted or top-dose-only effect, or another doubt; inactive = no such curve, though single readings can be large or run the other way. Shown is part of a subset that was picked to be rich in actives.
The molecules below were run against Polyunsaturated fatty acid lipoxygenase ALOX12 (Homo sapiens) (UniProt P18054) (assay: Primary qHTS assay for inhibitors of human arachidonate 12S-lipoxygenase (ALOX12): Round 2). Conditions: purified 12hLO, xylenol orange hydroperoxide absorbance; series mostly up to 108 µM; activity change, negative = inhibition: at the top concentration.
How it was run: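 Purified human 12hLO (150 nM final) in 25 mM Hepes, 0.01% Triton X-100, pH 7.0 was preincubated 15 min at room temperature with compound. Then 40 uM arachidonic acid was added, 30 min. Hydroperoxide was read by Fe-XO absorbance ratio 573/405 nm.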
% is scaled to controls: 0 for no effect and ±100 for the full control effect; potency is read from the fitted curve at half-maximal effect.

Chain of Polyunsaturated fatty acid lipoxygenase ALOX12 (Homo sapiens) (P18054 whole entry, looked up): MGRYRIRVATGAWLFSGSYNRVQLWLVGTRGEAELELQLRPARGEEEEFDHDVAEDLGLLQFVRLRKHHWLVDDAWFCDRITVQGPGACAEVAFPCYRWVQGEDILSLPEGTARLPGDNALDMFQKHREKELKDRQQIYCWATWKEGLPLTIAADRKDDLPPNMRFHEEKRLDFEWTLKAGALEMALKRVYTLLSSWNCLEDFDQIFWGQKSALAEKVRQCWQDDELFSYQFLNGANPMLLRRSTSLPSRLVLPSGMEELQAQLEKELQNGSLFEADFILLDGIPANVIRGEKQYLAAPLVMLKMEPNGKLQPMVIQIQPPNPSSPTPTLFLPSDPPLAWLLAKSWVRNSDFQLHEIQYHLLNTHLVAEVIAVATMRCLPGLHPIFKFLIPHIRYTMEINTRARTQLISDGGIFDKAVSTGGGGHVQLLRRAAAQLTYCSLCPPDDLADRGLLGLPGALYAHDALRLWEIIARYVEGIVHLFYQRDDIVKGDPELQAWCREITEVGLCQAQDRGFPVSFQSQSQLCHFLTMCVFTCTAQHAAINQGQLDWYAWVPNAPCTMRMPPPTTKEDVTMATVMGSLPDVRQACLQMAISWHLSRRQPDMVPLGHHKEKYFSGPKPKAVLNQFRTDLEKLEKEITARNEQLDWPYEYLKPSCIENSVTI

Activity change, negative = inhibition, inactive:
CC(C)c1ccc(OCC(=O)Nc2ccc(C(=O)N(C)C)cc2)cc1 4.6%
Fc1ccc(Nc2nc(SCc3ccccc3Cl)nc3ccccc23)cc1 -21.5%
Nc1ccc(-c2cc(C(=O)O)c3cc(Cl)ccc3n2)cc1 -28.1%
COc1ccc(-c2noc(C(=O)O)c2[C@@H](C)NS(=O)(=O)c2ccccc2)cc1 24.3% [at 176 µM]
CCn1c(SCC(=O)Nc2sc(C)c(C)c2C#N)nnc1C1CC1 -2.97%
Cc1nc2c(c(C)c1CCC(=O)NCCN1CCCC1)c(=O)n(C)c(=O)n2C 39.2%
O=C(NCc1ccccc1)c1cc(-c2cccc(Cl)c2)on1 -22%
CC(C)NC(=O)c1cccc2c1CCCN2CC(=O)NCCc1ccccc1 -6.04%
Cn1cc(-c2cnc3n[nH]c(-c4ccccc4)c3n2)cn1 24.5% [at 176 µM]
CC(=O)OC1C2COC(O2)C(OC(C)=O)C1OC(C)=O (configuration not stated) -25.1%
CCc1cccc2c(C(=O)CSc3nncn3C(C)C)c[nH]c12 -38.3%
N#Cc1ncn(CCC(=O)Nc2ccc(F)c(F)c2)n1 -16.6%
COc1ccc(C(=O)/C=C/c2cccc(OC(=O)C3CC3)c2)cc1 -0.582%
CCOC(=O)CSc1nnc(CNC(=O)c2cccs2)n1-c1ccccc1 15.4%
CCn1nc(C(=O)N(C)Cc2cnn(-c3ccccc3)c2)c2ccccc2c1=O 44.5%
COc1ccc(C)cc1NC(=O)C(C)N1CCN(S(=O)(=O)Cc2ccccc2)CC1 (configuration not stated) 3.46%
CCN(CC)C(=O)Oc1ccc2c(C)c(-c3ccc(OC)cc3)c(=O)oc2c1 55.5%
O=C(CCNC(=O)N1CCN(C(=O)c2cc3ccccc3[nH]2)CC1)NCc1ccccn1 8.38%
N#C/C(=C/NC(=O)c1ccccc1)C(=O)N1CCOCC1 1.49%
CCn1c(SCC(=O)Nc2ccccc2C(=O)NC2CC2)nnc1-c1ccoc1C -8.6%
O=C(COC(=O)CNC(=O)C1CCCCC1)NCc1ccccc1 0%
Cc1ccc(-c2nnc(SCc3ncc(-c4ccccc4)o3)o2)cc1 6.49%
CCOC(=O)N1CCN(Cc2nc(Cc3cccc(C(F)(F)F)c3)no2)CC1 15.8%
CSc1nnnn1-c1ccc(C(=O)Nc2ccccc2F)cc1 0.435%
N#Cc1ccc(-c2cccs2)nc1SCc1ccc(Br)cc1 -27.6%
Cc1noc(C)c1C(=O)N1CCCC2(Cc3ccccc3CN2C(=O)C2CCCC2)C1 (configuration not stated) 2.72% [at 12.5 µM]
COc1cc(C2C(C(=O)c3sc(C)nc3C)=C(O)C(=O)N2CCN(C)C)cc(OC)c1OC (configuration not stated) 3.5%
CNC(=O)NC(=O)CSc1nnc(-c2ccc(F)cc2)n1CC1CCCO1 (configuration not stated) -1.78%
COC(=O)c1c(CN2CCC(C(N)=O)CC2)nc2ccccc2c1C -1.28%
O=C(Nc1ccnc(Cl)c1)C1CC2CCC1C2 (configuration not stated) -11.1%
CC(C)CCC(=O)Nc1cc(S(=O)(=O)N2CCOCC2)ccc1N1CCCC1 -1.02%
O=c1cc2nc(-c3ccccc3)nc(SCCOc3ccc(Cl)cc3)n2[nH]1 0%
Cc1ccccc1CNC(=O)c1cc(-c2ccncc2)nc2ccccc12 -19.4%
COc1ccc(OC)c(CNC(=O)c2cc3c(s2)-c2c(C)cccc2OC3)c1 -1.33%
NS(=O)(=O)c1ccc2nc(NC(=O)COc3ccccc3)sc2c1 2.54%
Fc1ccccc1N1CCN(c2nc(-c3cccnc3)nc3ccccc23)CC1 0.0579%
CCn1nnc(NC(=O)c2cc3ccccc3cc2OC)n1 -19.5%
COc1cccc(CN2CCCN(Cc3ccncc3)C(c3ccccc3)CC(=O)NCC2)c1OC (configuration not stated) 67.7%
CC(=O)N1CCC2(CCCN(Cc3ccccc3)C2)CC1 -19.8% [at 57.4 µM]
Cc1nc(-c2cccnc2)sc1CCNS(=O)(=O)c1cccs1 -2.94%
COc1ccc2cc(C(=O)N3CCN(S(=O)(=O)c4ccccc4C(F)(F)F)CC3)c(C)nc2c1 16.8%
CC(C)OCC(=O)N1CCN(c2nc(-c3ccccc3)nc3c2CCC3)CC1 1.77%
COc1ccc(N2CCN(C(=O)CCNC(=O)c3ccc(Br)cc3)CC2)cc1 -21.7%
O=C(c1ccc2ncccc2c1)N1CCC2(CC1)NCCc1c2[nH]c2ccccc12 30.9%
Cc1cccc(OCCn2c(CN3CCCCC3)nc3ccccc32)c1 5.02%
CCN(CC(=O)Nc1cc(Cl)ccc1C)C(=O)CSCc1ccccc1 5.18%
CSc1nc(-c2cccs2)cc(C(F)(F)F)n1 -24.3%
Cn1c(=O)c2c(nc(NCc3ccccc3)n2Cc2cccc(F)c2)n(C)c1=O 9.35%
Cc1ccc(NC(=O)CN2C(=O)C(C)(C)c3cc(S(=O)(=O)N4CCCCC4)ccc32)cc1F 1.73%
CC(C)CCNc1nc(-c2ccc(S(=O)(=O)N3CCOCC3)cc2)cs1 -5.58%
O=C(CCc1c[nH]c2ccccc12)NCCc1cccnc1 -7.37%
COc1ccc(COc2ccc(C(=O)O)cc2OC)cc1Br -3.21%
CCOC(=O)c1c(C)oc2ccc(N(C(=O)c3ccncc3)S(=O)(=O)c3ccc(CC)cc3)cc12 0%

Potency, inactive:
Cc1cc(C)n(CCC(=O)NCC2CCN(c3cc(-c4ccc(F)cc4)[nH]n3)CC2)n1
Cc1ccc(S(=O)(=O)NC(C)c2cccs2)cc1 (configuration not stated)

Potency, active:
COC(=O)c1ccc2nc(-c3cccc(Br)c3)c(Cc3ccc(OC)cc3C)n2c1 7.94 µM
Oc1ccc(O)c([S+]2CCCC(C3CCCCC3)C2)c1 (configuration not stated) 17.8 µM
COc1ccc(C)cc1Nc1nc(C)nc2c1oc1ccccc12 35.5 µM
CNCCC(F)(F)F 15.8 µM
O=C(O)c1ccc(Nc2nc(-c3ccc4ccccc4c3)cs2)cc1O 31.6 µM
C/C(=N\NC(=S)Nc1ccc(C)cc1)c1cc2ccccc2o1 25.1 µM
COc1cccc(C2CC(=O)Nc3nc(N)sc32)c1OCc1ccccc1 (configuration not stated) 7.94 µM
O=C(c1ccc(C(F)(F)F)cc1)N1CCC([C@@H]2CNC[C@H]2CO)CC1 44.7 µM
COc1ccc(C(=O)NC(=S)NNC(=O)CCc2ccccc2)cc1 12.6 µM
Cc1cccc(NC(c2cccc(F)c2)c2ccc3ccc(C)nc3c2O)n1 (configuration not stated) 25.1 µM
Cc1noc(/C=C/c2ccco2)c1S(=O)(=O)N1CCC(C(=O)N2CCc3ccccc32)CC1 14.1 µM
CN(CCOc1ccccc1)C(=O)c1cc(-c2ccco2)nc2ccccc12 31.6 µM

Source: PubChem BioAssay AID1671190 (National Center for Advancing Translational Sciences (NCATS), 2021)
